Measurements taken from ChEMBL document CHEMBL3988442, “University of Dundee, Small-Polar-MMV Screening Library” (2021).
For part of these data: Results with a measured potency or affinity are listed apart.

Assays:
Set-up in all cases: scale not given: direction of the effect not stated beside the values
[1] = target: Protein translocase subunit SecA (Escherichia coli (strain K12)) (UniProt P10408); test: Assay to Identify E. coli SecA ATPase Inhibitors; format: functional; details: 30 µM
[2] = target: T1, Ubiquitin-activating enzyme e1, putative (Leishmania donovani (strain BPK282A1)) (UniProt E9BSI1); test: Leishmania donovani Ubiquitin Activating Enzyme (LdE1); format: functional; details: 30 µM
T1 sequence (whole entry): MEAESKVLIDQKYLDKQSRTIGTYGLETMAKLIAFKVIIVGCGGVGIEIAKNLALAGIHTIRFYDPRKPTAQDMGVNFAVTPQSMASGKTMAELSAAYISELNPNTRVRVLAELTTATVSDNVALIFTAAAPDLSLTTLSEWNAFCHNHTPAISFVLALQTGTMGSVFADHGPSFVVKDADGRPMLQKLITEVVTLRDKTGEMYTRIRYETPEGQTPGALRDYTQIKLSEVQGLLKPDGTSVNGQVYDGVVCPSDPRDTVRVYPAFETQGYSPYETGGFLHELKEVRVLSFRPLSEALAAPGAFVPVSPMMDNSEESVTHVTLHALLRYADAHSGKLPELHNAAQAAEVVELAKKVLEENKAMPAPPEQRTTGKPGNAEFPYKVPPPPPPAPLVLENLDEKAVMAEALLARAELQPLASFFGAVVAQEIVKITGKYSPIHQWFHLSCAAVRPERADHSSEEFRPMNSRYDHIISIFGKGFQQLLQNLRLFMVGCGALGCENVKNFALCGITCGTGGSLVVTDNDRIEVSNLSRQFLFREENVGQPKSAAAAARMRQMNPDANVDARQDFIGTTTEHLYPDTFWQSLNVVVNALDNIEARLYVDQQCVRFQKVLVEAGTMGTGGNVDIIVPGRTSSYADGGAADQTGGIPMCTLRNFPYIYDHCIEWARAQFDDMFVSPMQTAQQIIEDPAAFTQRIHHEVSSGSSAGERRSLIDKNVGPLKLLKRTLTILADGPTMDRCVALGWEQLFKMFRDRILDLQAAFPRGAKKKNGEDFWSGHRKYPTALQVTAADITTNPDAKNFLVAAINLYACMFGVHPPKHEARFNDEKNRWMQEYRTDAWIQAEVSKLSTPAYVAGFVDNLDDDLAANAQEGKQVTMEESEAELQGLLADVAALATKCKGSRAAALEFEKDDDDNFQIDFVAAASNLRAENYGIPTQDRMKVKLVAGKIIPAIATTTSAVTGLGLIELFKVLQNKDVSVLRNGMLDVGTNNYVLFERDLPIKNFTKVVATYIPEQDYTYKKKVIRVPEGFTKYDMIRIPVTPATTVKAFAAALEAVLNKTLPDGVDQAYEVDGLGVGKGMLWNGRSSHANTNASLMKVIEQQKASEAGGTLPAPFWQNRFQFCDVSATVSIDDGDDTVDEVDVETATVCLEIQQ

[3] = target: T2, Aspartate--tRNA(Asp/Asn) ligase (Mycobacterium tuberculosis (strain ATCC 25618 / H37Rv)) (UniProt P9WFW3); test: Assay for Asp RNA synthetase-1 from Mycobacterium tuberculosis; format: functional; details: 30 µM; note: in the data most compounds retested in dose-response had high values
T2 sequence (whole entry): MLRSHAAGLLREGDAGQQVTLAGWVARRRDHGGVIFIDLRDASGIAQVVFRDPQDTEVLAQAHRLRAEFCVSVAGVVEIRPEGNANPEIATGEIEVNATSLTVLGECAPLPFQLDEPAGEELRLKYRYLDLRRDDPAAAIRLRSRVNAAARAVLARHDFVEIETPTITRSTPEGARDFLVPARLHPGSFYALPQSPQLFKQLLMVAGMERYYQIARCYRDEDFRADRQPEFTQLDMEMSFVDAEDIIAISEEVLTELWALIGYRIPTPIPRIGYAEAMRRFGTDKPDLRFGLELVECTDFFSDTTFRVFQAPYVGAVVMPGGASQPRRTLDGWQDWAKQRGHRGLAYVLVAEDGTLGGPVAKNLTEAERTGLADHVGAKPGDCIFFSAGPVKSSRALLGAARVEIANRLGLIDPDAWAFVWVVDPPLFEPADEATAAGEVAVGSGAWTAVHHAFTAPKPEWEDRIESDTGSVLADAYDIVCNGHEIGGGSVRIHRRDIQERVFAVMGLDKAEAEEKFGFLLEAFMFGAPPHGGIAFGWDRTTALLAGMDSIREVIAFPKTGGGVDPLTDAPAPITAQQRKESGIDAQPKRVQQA

[4] = target: AMP-activated protein kinase, AMPK (Homo sapiens) (UniProt P54646+O43741+P54619+Q9UGJ0+Q9Y478+Q13131+Q9UGI9); test: AMP-dependent Kinase enzyme assay. An in vitro enzyme assay that detects ADP turnover that is directly proportional to AMPK activity. This uses naive AMPK that is activated during the assay with MK-8722; format: functional; details: 30 µM
[5] = target: Sialic acid-binding Ig-like lectin 9 (Homo sapiens) (UniProt Q9Y336); test: Hs-Siglec9 ALPHAscreen SOP 20170721; details: 10 µM
Trypanosoma cruzi = test: Trypanosoma cruzi phosphomannomutase and mannose-1-phosphate guanylyltransferase assay; format: functional; details: 10 µM
[6] = target: T3, Arginase-2, mitochondrial (Homo sapiens) (UniProt P78540); test: in vitro enzyme assay to detect the production of urea directly proportional to the activity of Arginase II; format: functional; details: 33.3 µM; note: in the data most compounds retested in dose-response had high values
T3 sequence (whole entry): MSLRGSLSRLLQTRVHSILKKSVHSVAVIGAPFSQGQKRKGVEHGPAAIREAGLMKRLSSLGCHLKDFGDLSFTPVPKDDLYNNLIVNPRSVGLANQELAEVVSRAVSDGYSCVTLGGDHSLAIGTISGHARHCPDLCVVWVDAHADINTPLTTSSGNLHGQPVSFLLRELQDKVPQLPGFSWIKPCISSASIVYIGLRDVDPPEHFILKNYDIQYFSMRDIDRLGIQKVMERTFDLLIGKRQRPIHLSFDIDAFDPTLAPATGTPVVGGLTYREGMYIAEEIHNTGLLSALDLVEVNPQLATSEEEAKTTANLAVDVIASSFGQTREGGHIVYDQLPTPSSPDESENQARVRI

[7] = target: T4, Proteasome subunit beta (Trypanosoma cruzi) (UniProt O96673); test: Trypanosoma cruzi proteasome chymotrypsin-like activity (TcProtChymo) assay.; note: in the data most compounds retested in dose-response had high values; format: functional; details: 9.37 µM
T4 sequence (whole entry): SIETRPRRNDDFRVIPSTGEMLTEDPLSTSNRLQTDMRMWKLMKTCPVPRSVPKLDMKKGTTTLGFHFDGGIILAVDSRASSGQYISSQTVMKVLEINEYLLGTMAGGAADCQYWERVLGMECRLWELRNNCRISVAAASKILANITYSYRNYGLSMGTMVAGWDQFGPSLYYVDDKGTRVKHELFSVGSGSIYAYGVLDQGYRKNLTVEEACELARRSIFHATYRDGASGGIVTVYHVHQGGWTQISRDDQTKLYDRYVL

Homo sapiens = organism: Homo sapiens; test: To identify inhibition of the IFN signalling (Jak-Stat) pathway via expression of an eGFP reporter gene under the control of an IFN-stimulated response element (ISRE) containing MxA promoter.; format: functional; details: 30 µM
[8] = target: Shiga toxin 2 (Escherichia coli O157:H7) (UniProt P09385+P09386); test: E. coli 0.157:H7 Shiga Toxin SOP - stx2 screening assay; format: functional; details: 30 µM
[9] = target: T5, Tyrosyl-tRNA synthetase, putative (Trypanosoma cruzi (strain CL Brener)) (UniProt Q4DSP6); test: Trypanosoma cruzi tyrosyl tRNA synthetase (TcYRS) _High Tyrosine SOP; format: functional; details: 30 µM; note: in the data most compounds retested in dose-response had high values
T5 sequence (whole entry): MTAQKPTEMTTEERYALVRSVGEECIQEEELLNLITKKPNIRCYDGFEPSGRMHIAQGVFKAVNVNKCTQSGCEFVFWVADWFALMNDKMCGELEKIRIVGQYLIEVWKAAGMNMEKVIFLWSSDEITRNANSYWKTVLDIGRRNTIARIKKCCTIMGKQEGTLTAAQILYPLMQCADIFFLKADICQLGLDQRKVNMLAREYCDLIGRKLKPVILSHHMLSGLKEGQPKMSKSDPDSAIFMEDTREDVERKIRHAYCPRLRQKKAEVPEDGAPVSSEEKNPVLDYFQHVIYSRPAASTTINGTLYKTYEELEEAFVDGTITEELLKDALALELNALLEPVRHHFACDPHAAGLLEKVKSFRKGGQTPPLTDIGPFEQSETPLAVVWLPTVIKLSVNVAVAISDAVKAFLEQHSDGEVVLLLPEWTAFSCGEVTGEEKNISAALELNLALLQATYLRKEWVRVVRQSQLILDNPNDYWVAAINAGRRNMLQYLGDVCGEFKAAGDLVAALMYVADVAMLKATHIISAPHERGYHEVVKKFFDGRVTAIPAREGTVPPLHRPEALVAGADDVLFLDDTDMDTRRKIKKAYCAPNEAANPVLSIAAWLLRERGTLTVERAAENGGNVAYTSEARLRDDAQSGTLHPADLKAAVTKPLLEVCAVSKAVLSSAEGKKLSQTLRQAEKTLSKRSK

[10] = target: T5, Tyrosyl-tRNA synthetase, putative (Trypanosoma cruzi (strain CL Brener)); test: Trypanosoma cruzi tyrosyl tRNA synthetase (TcYRS) SOP; format: functional; details: 30 µM
[11] = target: Chromo domain-containing protein 1 (Saccharomyces cerevisiae (strain ATCC 204508 / S288c) (Baker's yeast)) (UniProt P32657); test: ScCHD-1 Enzyme Inhibition Assay; format: functional; details: 30 µM; note: in the data most compounds retested in dose-response had high values
Chain of Chromo domain-containing protein 1 (Saccharomyces cerevisiae (strain ATCC 204508 / S288c) (Baker's yeast)) (P32657 whole entry, the tested form may be a part): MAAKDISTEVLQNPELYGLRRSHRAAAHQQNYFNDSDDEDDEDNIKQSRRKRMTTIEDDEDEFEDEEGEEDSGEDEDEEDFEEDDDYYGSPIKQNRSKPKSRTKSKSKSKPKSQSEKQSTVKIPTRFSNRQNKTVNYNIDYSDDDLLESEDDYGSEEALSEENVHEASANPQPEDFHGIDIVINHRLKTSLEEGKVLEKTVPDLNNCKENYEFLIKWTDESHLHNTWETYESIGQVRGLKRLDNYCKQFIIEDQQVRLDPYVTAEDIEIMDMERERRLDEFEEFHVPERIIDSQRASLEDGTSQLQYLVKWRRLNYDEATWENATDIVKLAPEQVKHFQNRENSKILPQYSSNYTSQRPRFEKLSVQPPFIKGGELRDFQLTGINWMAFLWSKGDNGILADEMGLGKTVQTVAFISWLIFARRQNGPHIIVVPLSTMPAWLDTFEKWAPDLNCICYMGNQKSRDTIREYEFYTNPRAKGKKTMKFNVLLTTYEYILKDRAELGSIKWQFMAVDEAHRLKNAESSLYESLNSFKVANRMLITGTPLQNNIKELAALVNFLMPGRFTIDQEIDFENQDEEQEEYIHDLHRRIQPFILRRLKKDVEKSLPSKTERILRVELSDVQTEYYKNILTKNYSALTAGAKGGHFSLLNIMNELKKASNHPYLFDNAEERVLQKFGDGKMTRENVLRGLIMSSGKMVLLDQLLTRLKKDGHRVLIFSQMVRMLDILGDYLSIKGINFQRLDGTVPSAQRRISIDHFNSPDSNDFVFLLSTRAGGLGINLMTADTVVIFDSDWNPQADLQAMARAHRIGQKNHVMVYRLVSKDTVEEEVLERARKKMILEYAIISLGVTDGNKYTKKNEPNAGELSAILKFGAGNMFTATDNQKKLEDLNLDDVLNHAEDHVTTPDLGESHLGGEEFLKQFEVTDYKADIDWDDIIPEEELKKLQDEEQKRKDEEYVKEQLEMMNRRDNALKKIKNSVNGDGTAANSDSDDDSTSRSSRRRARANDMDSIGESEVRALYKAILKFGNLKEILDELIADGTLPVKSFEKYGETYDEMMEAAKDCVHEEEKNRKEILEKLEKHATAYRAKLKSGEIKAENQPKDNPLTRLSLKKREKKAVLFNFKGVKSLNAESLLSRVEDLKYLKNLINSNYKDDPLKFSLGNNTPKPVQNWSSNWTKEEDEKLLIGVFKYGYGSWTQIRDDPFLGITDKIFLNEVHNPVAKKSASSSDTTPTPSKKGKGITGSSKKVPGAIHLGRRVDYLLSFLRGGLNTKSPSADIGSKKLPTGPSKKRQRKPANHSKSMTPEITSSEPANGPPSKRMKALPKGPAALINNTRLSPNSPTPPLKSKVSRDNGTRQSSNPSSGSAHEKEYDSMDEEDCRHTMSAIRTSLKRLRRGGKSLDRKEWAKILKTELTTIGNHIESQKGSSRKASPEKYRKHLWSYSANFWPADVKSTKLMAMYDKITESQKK

Chain of Sialic acid-binding Ig-like lectin 9 (Homo sapiens) (Q9Y336 whole entry): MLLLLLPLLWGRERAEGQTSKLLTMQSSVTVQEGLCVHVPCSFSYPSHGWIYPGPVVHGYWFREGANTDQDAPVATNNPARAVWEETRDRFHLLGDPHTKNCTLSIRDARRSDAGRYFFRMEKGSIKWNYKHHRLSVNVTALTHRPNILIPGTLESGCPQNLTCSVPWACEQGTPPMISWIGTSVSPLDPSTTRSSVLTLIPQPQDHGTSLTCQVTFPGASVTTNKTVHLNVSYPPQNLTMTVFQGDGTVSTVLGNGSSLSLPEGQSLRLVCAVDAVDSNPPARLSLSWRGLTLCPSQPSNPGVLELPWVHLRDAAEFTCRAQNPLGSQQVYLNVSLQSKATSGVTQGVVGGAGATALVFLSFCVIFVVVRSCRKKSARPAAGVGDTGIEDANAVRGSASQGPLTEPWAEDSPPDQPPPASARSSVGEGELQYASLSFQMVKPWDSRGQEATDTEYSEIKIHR
Chain of Protein translocase subunit SecA (Escherichia coli (strain K12)) (P10408 whole entry): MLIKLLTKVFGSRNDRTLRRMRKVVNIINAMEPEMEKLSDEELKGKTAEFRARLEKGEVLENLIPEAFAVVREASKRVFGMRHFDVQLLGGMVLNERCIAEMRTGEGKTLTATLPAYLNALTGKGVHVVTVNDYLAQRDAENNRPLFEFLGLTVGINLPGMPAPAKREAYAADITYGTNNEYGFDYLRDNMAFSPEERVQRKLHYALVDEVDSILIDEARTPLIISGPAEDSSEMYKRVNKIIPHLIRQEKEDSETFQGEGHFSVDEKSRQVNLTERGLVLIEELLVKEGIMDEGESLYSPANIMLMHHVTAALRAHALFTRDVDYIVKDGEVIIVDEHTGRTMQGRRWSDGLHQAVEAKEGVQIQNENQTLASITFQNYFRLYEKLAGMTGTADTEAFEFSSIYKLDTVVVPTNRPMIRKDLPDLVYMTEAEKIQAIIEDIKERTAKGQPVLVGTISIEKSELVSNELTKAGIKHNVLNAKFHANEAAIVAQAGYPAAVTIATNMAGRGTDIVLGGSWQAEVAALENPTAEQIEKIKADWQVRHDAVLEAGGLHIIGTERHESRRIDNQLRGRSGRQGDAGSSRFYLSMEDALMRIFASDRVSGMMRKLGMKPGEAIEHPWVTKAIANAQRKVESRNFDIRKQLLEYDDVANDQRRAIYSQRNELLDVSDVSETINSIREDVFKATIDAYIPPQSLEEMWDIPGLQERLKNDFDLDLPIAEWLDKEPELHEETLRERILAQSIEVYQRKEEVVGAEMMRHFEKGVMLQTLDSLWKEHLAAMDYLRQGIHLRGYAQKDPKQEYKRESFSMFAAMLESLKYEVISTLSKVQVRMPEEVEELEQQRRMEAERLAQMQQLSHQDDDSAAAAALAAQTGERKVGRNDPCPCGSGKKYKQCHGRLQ

SMILES	Percent Effect [1]	Percent Effect [2]	Percent Effect [3]	Percent Effect [4]	Percent Effect [5]	Percent Effect (Trypanosoma cruzi)	Percent Effect [6]	Percent Effect [7]	Percent Effect (Homo sapiens)	Percent Effect [8]	Percent Effect [9]	Percent Effect [10]	Percent Effect [11]
CCCN1CCN(Cc2nccn2CC)C(C)C1 (configuration not stated)	-1.91%	13.5%	1.06%	-5.87%	-10.4%	-2.54%	-1.67%	8.54%	32.2%	-11.5%	8.91%	8.54%	-3.53%
O=C(Cc1cccs1)N1C[C@@H]2OCCN(CC3CCCC3)[C@@H]2C1	-3.05%	11%	-2.94%	-0.507%	19.2%	1.59%	-6.79%	4.37%	-10.9%	13.2%	4.17%	6.17%	-1.65%
COC[C@@H]1CCC[C@]12CN(Cc1cccc(C)n1)CCO2	2.73%	4%	3.92%	0.13%	-3.4%	-8.45%	0.528%	15.3%	9.81%	-43.1%	2.12%	2.56%	-8.43%
c1cncc(OC[C@]23COC[C@H]2CN(Cc2cccs2)C3)c1	-3.94%	5.41%	4.12%	0.208%	-2.85%	-2.34%	-0.417%	6.85%	11.9%	-3%	6.93%	15.8%	4.29%
COc1ccccc1C1SCC(=O)Nc2n[nH]cc21 (configuration not stated)	-5.34%	5.26%	6.47%	16.6%	-1.26%	-2.63%	15.4%	12.6%	-13.4%	5.55%	3.19%	2.6%	-2.61%
CC(C)NC(=O)[C@H]1C[C@@H]2[C@@H](C1)OCCN2Cc1cccnc1	1.37%	-5.33%	3.61%	10.3%	6.39%	-4.25%	-52.9%	1.54%	7.17%	-9.38%	3.12%	2.5%	-0.286%
COc1cccc(CCNCc2c(C)nn(C)c2N(C)C)c1	-3.25%	10.5%	-2.61%	-2.73%	0.941%	-4.13%	-3.45%	13.4%	-20.1%	28.4%	3.43%	12.2%	-4.73%
CCn1cc(CN2CCCN(C(=O)Cc3ccc(C)nc3)CC2)cn1	-6.08%	10.4%	-1.87%	0.798%	5.82%	6.76%	-3.58%	5.09%	-17.1%	1.69%	-1.91%	9.41%	-14.6%
CC(Cc1c(F)cccc1F)NC(=O)Nc1cnn(CC(N)=O)c1 (configuration not stated)	-4.08%	21.5%	-0.509%	-1.23%	-0.0747%	0.513%	-1.07%	19.7%	15%	-36.4%	3.12%	17.7%	-23.1%
